The list shows a part of the results. Activity calls are given as the source filed them. Calls come from the whole dose curve.
Target: 15-hydroxyprostaglandin dehydrogenase [NAD(+)] (Homo sapiens) (UniProt P15428)
Test: Confirmation qHTS Assay for Inhibitors of HPGD (15-Hydroxyprostaglandin Dehydrogenase)
Details: recombinant HPGD, NADH fluorescence, PGE2 substrate
Excerpt: Assay Overview: Human 15-Hydroxyprostaglandin dehydrogenase (HPGD) catalyzes the inactivation of prostaglandin E2, and plays a major role in cancer biology by antagonizing the oncogenic potential of cyclooxygenase type 2 (COX2). Assays are available, based on absorbance/fluorescence increase of NADH with the substrate 15-OH prostaglandin E2. Inhibition of HPGD activity was screened by utilizing prostaglandin as an electron donor and NAD+ as an electron acceptor/cofactor. An increase in the fluorescence intensity due to conversion of NAD+ to NADH was used to measure the enzyme activity. This assay is a confirmation screen of primary qHTS protocol (See AID 894). References 1. Myung SJ, Rerko RM, Yan M, Platzer P, Guda K, Dotson A, Lawrence E, Dannenberg AJ, Lovgren AK, Luo G, Pretlow TP, Newman RA, Willis J, Dawson D, Markowitz SD. 15-Hydroxyprostaglandin dehydrogenase is an in vivo suppressor of colon tumorigenesis. Proc Natl Acad Sci U S A. 2006 Aug 8;103(32):12098-102. 2. […]
Buffer: 50 mM Tris-HCl, 0.01% Tween 20, pH 8. […] The plates were immediately transferred to and read 5 times every 30 seconds on ViewLux High-throughput CCD imager (Perkin-Elmer) using 360 nm excitation and 450 nm emission fluorescence protocol. The fluorescence intensity difference between the last and the first time points was used to compute reaction progress.

15-hydroxyprostaglandin dehydrogenase [NAD(+)] (Homo sapiens), sequence (P15428 whole entry, looked up): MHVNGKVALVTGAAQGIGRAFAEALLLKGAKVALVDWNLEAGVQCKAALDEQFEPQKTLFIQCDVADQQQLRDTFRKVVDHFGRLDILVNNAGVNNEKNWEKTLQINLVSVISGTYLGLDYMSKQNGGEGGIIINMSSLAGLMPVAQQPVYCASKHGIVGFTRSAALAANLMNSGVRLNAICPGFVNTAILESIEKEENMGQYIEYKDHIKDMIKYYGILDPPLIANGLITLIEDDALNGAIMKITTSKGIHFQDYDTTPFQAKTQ

With CCN(CC)C(=O)c1ccc(NC(=O)c2cc(-n3cnnc3)ccc2Cl)cc1 the Potency was 7.08 µM (active).

From PubChem BioAssay AID2429 (National Center for Advancing Translational Sciences (NCATS), 2010)
